Laboratory results reported in PubChem BioAssay AID1053197 (The Scripps Research Institute Molecular Screening Center, 2014).
Hit rate of the full screen: of about 370,000 compounds, about 2,600 (0.7%) were called active. The list comes from a sample in which actives are over-represented; it also holds similar structures and randomly drawn compounds. Unmarked numbers belong to inactive results.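 The calls were made as follows: active = inhibition above a cutoff: mean of compounds within the control limits plus 3 SD of those (cut at about 17% in these data); inactive = the rest.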

The compounds below were run against Sialate O-acetylesterase (Homo sapiens) (UniProt Q9HAT2) (assay: blockers of sialate O-acetylesterase activity-probe labeling – biochemical, fluorescence polarization, FP-Rh probe, 1536-well HTS, primary screen (AID 1053197;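 also: 0% = plate median of compound wells and 100% = probe without SIAE protein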)). Conditions: SIAE FP-Rh probe binding, at 9.66 µM, hits give high values.
Sequence of Sialate O-acetylesterase (Homo sapiens) (Q9HAT2 whole entry, looked up): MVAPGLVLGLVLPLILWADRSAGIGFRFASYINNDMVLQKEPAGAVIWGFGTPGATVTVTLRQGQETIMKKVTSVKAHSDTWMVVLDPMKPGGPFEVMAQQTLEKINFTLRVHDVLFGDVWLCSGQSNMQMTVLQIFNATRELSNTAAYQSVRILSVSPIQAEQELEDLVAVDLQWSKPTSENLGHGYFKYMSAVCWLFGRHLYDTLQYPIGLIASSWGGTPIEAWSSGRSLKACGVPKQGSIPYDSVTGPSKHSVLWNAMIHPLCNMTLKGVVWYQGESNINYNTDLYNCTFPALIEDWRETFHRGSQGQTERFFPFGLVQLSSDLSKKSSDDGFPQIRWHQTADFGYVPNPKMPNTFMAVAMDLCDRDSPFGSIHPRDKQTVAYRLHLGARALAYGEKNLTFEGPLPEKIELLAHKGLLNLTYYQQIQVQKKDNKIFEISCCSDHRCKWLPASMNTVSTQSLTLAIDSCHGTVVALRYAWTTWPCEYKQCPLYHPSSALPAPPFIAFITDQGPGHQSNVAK
Work on O=C(NC1CCCCN(Cc2ccc(Cl)cc2)C1=O)c1ccc(Br)cc1 (configuration not stated) yielded an inhibition of -3.06%. Cn1c(CC(=O)Nc2ccc(F)cc2)nnc1SCC(=O)NC1CCCCC1 gave an inhibition of 2.38%. With CCCNC(=O)Nc1ccc2c(c1)C(=O)N(C)[C@H]1CC[C@H](CC(=O)NCC3CCCCC3)O[C@@H]1CO2 the inhibition was -0.34%. In the case of Cc1ccnc(NS(=O)(=O)c2ccc(NC(=O)c3ccc(S(=O)(=O)N(C)C)cc3)cc2)n1, the inhibition is reported as -1.59%. O=C(NC(=O)c1ccccc1N1CCCCC1)Nc1ccc(Br)cc1 gave an inhibition of 2.43%. In the case of Cc1cc2ccccn2c1C(=O)c1cccc(F)c1, the inhibition is reported as 18.5% (active). In the case of COC(=O)[C@]12C[C@H](CC(=O)N3CCOCC3)C(=O)N(Cc3ccc(Cl)cc3Cl)C1=C[C@H](C(C)C)O[C@@H]2C1CC1, the inhibition is reported as 7.42%. Cc1ccc(NC(=O)[C@H](Cc2ccccc2)NC(=O)CC[C@H]2O[C@@H](n3ccc(=O)[nH]c3=O)[C@H](O)[C@@H]2O)cc1C was tested, and the inhibition was 0.53%. O=C(CSc1nc2sc3c(c2c(=O)n1-c1ccccc1)CCCC3)NN=Cc1ccc(OCc2ccccc2)cc1 gave an inhibition of 8.02%. For COC(=O)C1CN(CC(C)C)CCS(=O)(=O)N1Cc1ccc(C)cc1 (configuration not stated), the inhibition was 5.08%. For CCOC(=O)/C(N=Nc1cc(C(=O)O)cc(C(=O)O)c1)=C(\O)CCl, the inhibition was 21.9% (active). With CCOc1ccccc1Nc1ccc(C(=O)O)cc1[N+](=O)[O-] the inhibition was 17.1% (active). COc1cccc(CNC(=O)CNS(=O)(=O)c2ccc3nc(C)sc3c2)c1OC was tested, and the inhibition was 2.11%. With O=C(CSc1ccc(-c2ccco2)nn1)Nc1cccc(F)c1 the inhibition was 17.1% (active). C=CCn1c(SCC(N)=O)nnc1-c1ccccc1OC gave an inhibition of -7.56%. For CC(=O)c1cc(-c2ccc3ccccc3c2)c(=O)n2c1CCC2, the inhibition was -1.29%. Cc1ccc(C2=CCN(C)C(=O)N2c2ccc(Cl)cc2)cc1 gave an inhibition of -0.37%. C/C(=N\NC(N)=S)c1cccnc1 gave an inhibition of 1.42%. For COCC1CCN(C(=O)c2ccc3oc(Cc4ccccc4)nc3c2)C1 (configuration not stated), the inhibition was -5.51%. Compound CC(=O)Nc1ccc(OC[C@@H](O)CN2CCC(C(O)(c3ccccc3)c3ccccc3)CC2)cc1 has an inhibition of -6.43%. With O=C(CC[C@H]1O[C@@H](n2ccc(=O)[nH]c2=O)[C@H](O)[C@@H]1O)N[C@H](Cc1ccccc1)C(=O)NCCCN1CCCC1=O the inhibition was 47.1% (active). NC(=O)C1(N2CCCCC2)CCN(C(=O)c2ccc(C#Cc3ccccc3)o2)CC1 gave an inhibition of -5.47%. Compound COc1ccc(C(=O)O)cc1S(=O)(=O)NC1CCN(Cc2ccccc2)CC1 has an inhibition of 0.4%. Compound COC(=O)c1cccc(Cn2ccc3ccc(-c4ccc5ccn(C(=O)C6CCCCC6)c5c4)cc32)c1 has an inhibition of -4.45%. With CCCCn1c(N)c(N(CC(C)C)C(=O)CSc2ccc([N+](=O)[O-])cc2)c(=O)[nH]c1=O the inhibition was 17.8% (active). Compound Cc1ccc(C(=O)CCC(=O)N(C)CC(=O)Nc2c(Cl)cccc2Cl)cc1 has an inhibition of 4.52%. With Cc1ccc(C(=O)N/C(=C/c2ccc(-c3cccc([N+](=O)[O-])c3)o2)C(=O)NCCCN(C)C)cc1 the inhibition was 21.2% (active). Compound CCC(=O)OCCCN1C(=O)CCC12CCC(c1ccccc1)CC2 (configuration not stated) has an inhibition of 10.2%. For Cc1cccc(NC(=O)C[C@H]2CC[C@H]3[C@@H](COc4ccc(NC(=O)Nc5ccccc5)cc4C(=O)N3C)O2)c1, the inhibition was -1.56%. Work on O=C(CCl)NC1CCCCN(Cc2cccc(C(F)(F)F)c2)C1=O (configuration not stated) yielded an inhibition of 1.33%. Compound CCC(=O)Nc1ccc2c(c1)C(=O)N(C)[C@H]1CC[C@H](CC(=O)NCCOC)O[C@@H]1CO2 has an inhibition of -4.02%. Work on CC(C)(C)NC(=O)C(c1cccnc1)N(C(=O)c1cnco1)c1ccc(C(C)(C)C)cc1 (configuration not stated) yielded an inhibition of 2.03%. C/C(=N\NC(=O)c1cccnc1)c1ccc(-n2ccnc2)cc1 showed an inhibition of 2.74%. Compound N#CC(C(N)=O)=C1CCC2(CC1)OCCCCO2 has an inhibition of -1.29%. O=C(CSc1nnc(COc2ccccc2)n1Cc1ccco1)c1ccc2ccccc2c1 was tested, and the inhibition was -7.8%. In the case of O=C1CCN(C(=S)NCCc2ccccc2)CC1, the inhibition is reported as 17.5% (active). In the case of CCN1N=C(c2ccccc2)CCC1=O, the inhibition is reported as -3.71%. CC(=O)NS(=O)(=O)c1ccc(N/C(N)=N/c2nc(C)cc(C)n2)cc1 showed an inhibition of -5.5%. Compound Cc1ccc(C(=O)C2CCN(CC(=O)NCCC(C)C)CC2)cc1 has an inhibition of 4.25%. In the case of O=C(NCc1cccs1)C1CCCN(S(=O)(=O)c2ccc([N+](=O)[O-])cc2)C1 (configuration not stated), the inhibition is reported as 3.31%. Cc1ccc(O)c(NC(=O)c2cc(-c3ccco3)on2)c1 was tested, and the inhibition was 3.18%. Compound O=C(Nc1ccc(Br)cc1)OCCN1C(=O)CCC12CCC(c1ccccc1)CC2 (configuration not stated) has an inhibition of 2.49%. For Cc1cccc(C2C3=C(CCCC3=O)N=C3c4ccccc4C(=O)C32)c1 (configuration not stated), the inhibition was 6.75%. Work on Cc1cc(C)cc(NC(=S)NCCCN2CCOCC2)c1 yielded an inhibition of -2%. For CN(C(=O)c1cccc(NC(=O)Cc2cccc([N+](=O)[O-])c2)c1)C1CCCCC1, the inhibition was -12.1%. C=CCN1C(=O)[C@H](CC(=O)N2CCN(C(=O)OCC)CC2)[C@@]2(C(=O)OCC)CCCC=C12 gave an inhibition of 10.1%. COCCOC(=O)c1sc(=S)n(CCOC)c1N was tested, and the inhibition was 35.8% (active). For CN(C(=O)COc1nnc(-c2cccs2)c(-c2cccs2)n1)c1ccccc1, the inhibition was -4.55%. With COc1cccc(C(=O)Nc2cc3c(cc2Br)OCCCO3)c1 the inhibition was 5.12%. Cc1ccc(-n2c(SCC(=O)Nc3cccc4ccccc34)nnc2-c2ccco2)cc1 gave an inhibition of -4.95%. In the case of CCCC[C@H]1C2CC(OC(=O)NCc3ccccc3)C(C2)[C@H]2CCCCN21 (some centres not stated), the inhibition is reported as -0.4%. For Cc1cc(=O)[nH]c(SCC(=O)Nc2ccc(F)cc2F)n1, the inhibition was -0.82%. O=S1(=O)c2c(cccc2N2CC[C@H](O)C2)O[C@@H]2CCN1C2 was tested, and the inhibition was 6.21%. O=C(Nn1c(SCc2ccc([N+](=O)[O-])cc2)nc2ccccc2c1=O)c1ccc(F)cc1 gave an inhibition of -45.6%. With CN(C)S(=O)(=O)c1cccc(C(=O)N/N=C\c2ccco2)c1 the inhibition was 1.17%. In the case of O=C(NC(=S)Nc1cccc(-c2ccc(CO)o2)c1)c1cccs1, the inhibition is reported as -33.9%. Cc1ccc(S(=O)(=O)N2CCOCC2)cc1C(=O)Nc1ccccc1N1CCCC1 showed an inhibition of 12.1%. O=C(CCn1nnc2ccccc2c1=O)N[C@@H](Cc1c[nH]c2ccccc12)C(=O)O showed an inhibition of 2.35%. For COC(=O)C1CN(Cc2ccc(F)cc2)CCS(=O)(=O)N1Cc1ccc(Cl)cc1 (configuration not stated), the inhibition was -1.35%. N#CCC[C@H]1CC[C@]2(CCCN(Cc3ccc(Cl)cc3)C2)O1 gave an inhibition of 1.15%. In the case of c1ccc2[nH]c(-c3nc4ccccc4[nH]3)nc2c1, the inhibition is reported as 47.9% (active). With CC(=O)Nc1ccc(S(=O)(=O)Nc2ccc(N3CCCCC3)cc2)cc1 the inhibition was 22.2% (active). In the case of Cc1ccc(NC(=S)NCCN2CCOCC2)cc1, the inhibition is reported as 57.3% (active). For Cc1ccc(OC(=O)c2c(C)nn(-c3ccccc3)c2C)cc1, the inhibition was 5.09%. For Cc1ccc(C)c(NC(=O)NNC(=O)c2ccc3ccccc3c2O)c1, the inhibition was 13.1%. In the case of CN1c2ccc(C=O)c3c(C=O)ccc(c23)N(C)C1(C)C, the inhibition is reported as 21.9% (active). Compound O=C(OC12CCCN(C1)/C(=C/c1ccccc1)C2)c1ccco1 (configuration not stated) has an inhibition of 0.28%. Compound COc1ccccc1/C=C/CN1CCC(CO)(Cc2ccccc2)CC1 has an inhibition of -3.81%. Cc1cccc(C)c1NC(=O)CN(C)C(=O)CCC(=O)c1ccccc1 was tested, and the inhibition was 19.1% (active). CCOC(=O)N1CCN(C(=O)C[C@H]2C[C@@]3(C(=O)OC)C(=C[C@H](C(C)(C)C)O[C@@H]3C)N(Cc3ccc(Cl)cc3Cl)C2=O)CC1 showed an inhibition of 4.46%. Compound Cc1ccc(-n2c(SCC(=O)Nc3ccc(S(=O)(=O)Nc4nccs4)cc3)nnc2-c2cccnc2)cc1 has an inhibition of -10.3%. COC(=O)C1=C(C(=O)OC)C2(OC1c1ccc(Br)cc1)C(=O)c1ccccc1C2=O (configuration not stated) showed an inhibition of 14.3%. Compound C/C(N)=C(/C#N)C(=O)COC(=O)C1=NN(c2ccccc2)C(=O)CC1 has an inhibition of 0.03%. For CN(Cc1ccc(C(F)(F)F)cc1)C(=O)[C@H]1O[C@@H](n2cnc3c(N)ncnc32)[C@H](O)[C@@H]1O, the inhibition was 81.3% (active). With CCOc1ccc(Nc2nc(Cc3nnc(SCC(=O)NC4CCCC4)n3C)cs2)cc1 the inhibition was 19.1% (active). CCN(/N=C/c1ccccc1)c1cc(=O)n(C)c(=O)[nH]1 showed an inhibition of 10.2%. For COc1ccc(CN2C/C(=C/c3ccccc3)N3C(=O)C[C@@H](c4ccccc4)N=C23)c(OC)c1, the inhibition was 3.22%. COC(=O)[C@]1(C#N)CC(=O)N(CC2CCCCC2)[C@@H]1c1ccccc1 gave an inhibition of 2.31%. Compound Cc1nc(CNc2ncnc3ccc(-c4ccc5c(c4)OCO5)cc23)cs1 has an inhibition of -10.9%. NC(=O)C1CCN(C(=O)COc2cccc3cccnc23)CC1 showed an inhibition of 4%. CNC(=S)NNC(=O)c1oc2nc(-c3ccccc3)cc(-c3ccco3)c2c1N was tested, and the inhibition was 17.2% (active). Work on O=C(CSc1ccc(Cl)cc1)NC1CC1 yielded an inhibition of -0.71%. CCOc1ccc(-n2c(SCC(=O)Nc3cc(C)c(NC(=O)c4ccccc4)cc3OC)nnc2-c2cccs2)cc1 was tested, and the inhibition was -1.97%. With O=C(NC1CCC1)c1ccc(C#Cc2cccc(F)c2)c[n+]1[O-] the inhibition was -0.65%. Cc1ccc(NC(=O)Cc2cccc(F)c2)c(S(=O)(=O)N2CCOCC2)c1 gave an inhibition of -2.62%. In the case of Cc1cc(C)cc(C(=O)NCC(=O)OCC(=O)N2CCCCC2)c1, the inhibition is reported as 2%. With CCCCNC(=O)C1CCCN(S(=O)(=O)c2ccc(S(=O)(=O)NCC(C)C)cc2)C1 (configuration not stated) the inhibition was -1.45%.
